# VACV E9 pol inh: inhibitors of vaccinia virus processive DNA synthesis (E9 polymerase). in vitro processive DNA synthesis, absorbance read-out; hits give low values. normalized absorbance, % (no concentration beside the values). 0.94% of 46,000 active. AID 493162; in the data active = normalized absorbance mostly below about 85%, no sharp cut-off; inactive = mostly above about 86%
# * = called active by the depositor. Many of the other results were omitted from the sample, so hits are more common in it than they were.
SMILES,VACV E9 pol inh
O=C(OCC1C(COC(=O)C2CC2)C1(Cl)Cl)C1CC1 (configuration not stated),99
CCOC(=O)c1ccc2c(c1)c(C)c(C)n2Cc1ccccc1,99
Cc1ccc2nc(SCC(=O)N3CCc4ccccc43)[nH]c2c1,95
O=C1C(=O)N(CCCN2CCOCC2)C(c2cccs2)/C1=C(\O)c1ccccc1 (configuration not stated),100
COc1ccc(C=Nc2ccccc2)cc1,101
Cc1nnc(Sc2cc(C(=O)NCc3ccccn3)c3ccccc3n2)s1,98
O=C(Nc1ccccc1)N1CCN(c2ccc(C(F)(F)F)cn2)CC1,97
O=C(O)CSc1nnc(-c2ccccc2Br)n1C1CCCCC1,100
Cc1cc(C)cc(NC(=O)CSc2ccc3nnc(-c4cccs4)n3n2)c1,105
Cc1ccc(S(=O)(=O)c2ccc(-n3nc(C)cc3N)cc2)cc1,92
CC(C)(C)NC(=O)N1CCN(c2nc(-c3ccccc3)ns2)CC1,66*
NC(=O)CSc1ncnc2ccccc12,103
O=C1NC(=O)C(Cc2ccccc2)S1 (configuration not stated),79*
Cc1cc(C)c2cccc(N=CC3=C(O)CC(C)(C)CC3=O)c2n1,99
O=C(Nc1ccccc1Cl)c1nc2c(nnn2Cc2ccc3c(c2)OCO3)c(=O)[nH]1,104
CN(C)CCNc1cc(-c2cccnc2)nc2ccccc12,48*
Cc1cc(NCCN2CCCCC2)c2ccc3ccccc3c2n1,22*
C[n+]1ccc(/C=C/c2ccccc2F)c2ccccc21,100
S=c1[nH]c2ccccc2n1Cc1ccccc1,78*
Cn1ccnc1C(=O)c1cc(-c2ccco2)nc2ccccc12,84
CCOC(=O)c1c(-c2ccccc2)csc1NC(=O)C1CC1,98
O=C(NCc1ccccc1)c1cc2c(s1)-c1ccccc1SC2,103
CC1=C(/C=C/C(C)=C/C=C/C(C)=C\C(=O)O)C(C)(C)CCC1,29*
CN(C)C=NC(=S)c1ccc(-c2cccs2)s1,78*
NC(=O)CSc1nnc(-c2ccccc2Br)n1Cc1ccccc1,102
SMILES,VACV E9 pol inh
O/N=C/c1cccs1,124
Cc1cccc(Nc2cc(C)nc3ccccc23)c1,77*
COC(=O)c1cn(CC(=O)NCc2ccc3c(c2)OCO3)c2ccccc12,78
CCOC(=O)[C@H]1NC(=O)C[C@H]1c1ccccc1,96
Cc1ccc(-n2c(SCc3cccc(C(F)(F)F)c3)nnc2-c2ccncc2)cc1,100
CN1CN=C(SCc2ccc(Cl)c(Cl)c2)NC1,65
CC(C)(CO)NCC(O)Cn1c2ccccc2c2ccccc21 (configuration not stated),65*
Clc1ccc2oc(-c3ccccc3)cc(=NCCCN3CCOCC3)c2c1,44*
Cc1[nH]n(-c2ccccc2)c(=O)c1C1=c2ccccc2=NC1=O,96
Cc1nn(-c2ccccc2)c(OC(=O)c2cccs2)c1Sc1ccccc1,101
CNC(C)C(O)c1ccccc1 (configuration not stated),99
COc1ccc(OCC2c3cc(OC)c(OC)cc3CCN2C(=O)C(C)C)cc1 (configuration not stated),96
CCC(=O)NCc1nc2ccccc2n1CC(C)C,100
COc1ccc(N=Cc2ccccc2F)cc1,52*
CCOC(=O)c1c(C)n(C)c2ccc(OCCN(C)C)cc12,65*
O=C(O)Cn1cc(C(=O)C2CC2)c2ccccc21,89
CCOC(=O)CCc1n[nH]c(=O)[nH]c1=O,102
COC(=O)CCS(=O)(=O)c1cccc2c(S(=O)(=O)CCC(=O)OC)cccc12,100
C=CCn1c(SCC(=O)N2CCc3ccccc3C2)nnc1-c1ccccc1OC,100
COC(=O)c1ccc(Nc2cc(C)nc3ccccc23)cc1,99
O=C(NO)c1cccc2c1-c1ccccc1/C2=N/O,73
CNC(=O)c1ccsc1NC(=O)c1ccccc1,100
C=CCN1Cc2ccc3ccccc3c2-c2c(ccc3ccccc23)C1,88
CCOC(=O)c1cnc2c(ccc3ccccc32)c1NCCOC(=O)C(C)(C)C,100
O=S(=O)(NCCN1CCCC1)c1cc2ccccc2s1,112
SMILES,VACV E9 pol inh
Cc1ccc(S(=O)(=O)NC(=O)SC#N)cc1,100
COC(=O)c1c(NC(=O)C2CCCC2)sc2c1CCCC2,89
O=C(O)CC1C=CS(=O)(=O)C1 (configuration not stated),99
CN1/C(=C/c2cccc[n+]2C)C=Cc2ccccc21,97
O=C(/C=C/c1ccco1)Nc1cccc(NC(=O)/C=C/c2ccco2)n1,85*
O=C(O)COc1ccc2c(c1)oc(=O)c1ccccc12,90*
CCC(=O)Nc1nc2c(C)c(C)ccc2s1,100
Clc1ccc2oc(-c3cccnc3)nc2c1,100
CCOc1cccc2sc(NC(=O)c3ccccc3F)nc12,105
CCC(C)NC(=O)CSc1c2c(nc3ccccc13)CCCC2 (configuration not stated),100
CCN(CC)C(=S)SC(=O)c1ccccc1Cl,106
COc1cc(S(=O)(=O)NCCc2c[nH]c3ccccc23)ccc1-n1cnnn1,98
O=C(Nc1ccc(OC(F)(F)F)cc1)OCCc1csc2ccccc12,102
Cc1c(C(=O)NCc2ccco2)cc(-c2ccccc2)n1CCSCc1c(F)cccc1Cl,100
Cc1ccc(-c2csc(NC(=O)c3cccc(Cl)c3)n2)cc1C,97
Cn1c(-c2ccc3nc(-c4ccc(N)cc4)[nH]c3c2)nc2cc(N)ccc21,89
CCN1/C(=C/c2ccc3cc(C)ccc3[n+]2C)Sc2cc(OC)ccc21,24*
O=C(NCC1CCCO1)c1ccc2c(c1)N(Cc1ccc(F)cc1)C(=O)/C(=C/c1ccccc1)S2 (configuration not stated),88
CCN1CCN(c2cc(C)c3cc(NC(=S)N(C)Cc4ccccc4)ccc3n2)CC1,79
O=C(Cc1ccc(Cl)cc1)c1ccc(Cl)cc1,79*
Cc1c(CC(=O)O)c(=O)oc2c(C)c3occ(C(C)(C)C)c3cc12,98
CCC1SC(CC)C(=O)N(CC(=O)NCc2ccccc2)C1=O (configuration not stated),99
CCOC(=O)[C@@H]1Nc2ccc(C(=O)O)cc2[C@@H]2C=CC[C@H]12,56*
C=CCOc1ccccc1CNc1ncn[nH]1,84
Nc1ccc(Br)cc1C(NCC(=O)O)c1ccccc1 (configuration not stated),89
SMILES,VACV E9 pol inh
CCCN(CCC)C(=O)c1cc(OC)cc(OC)c1,102
S=C(Nc1ccccc1)Nc1ccccc1-c1nc2ccccc2[nH]1,68*
COC(=O)c1sccc1S(=O)(=O)N1CCN(c2ncnc3c(C)csc23)CC1,118
O=C(NCCC1=CCCCC1)c1cc2c(s1)-c1ccccc1SC2,94
COc1ccc2c(C)cc(SCC(=O)Nc3ccccc3)nc2c1,102
COc1ccc(CN2CCN(Cc3ccccc3C)CC2)cc1,100
NC1=NC(=O)CC(C(=O)Nc2cc(Cl)ccc2Cl)S1 (configuration not stated),106
CCCC(=O)Nc1ccc(Br)cc1,99
CCOC(=O)c1cnc2c(ccc3ccccc32)c1NCC(C)C,100
c1ccc(-c2nsc(NC3Cc4ccccc4C3)n2)cc1,100
COc1cccc(N(Cc2ccc(C)cc2)C2=NC3CS(=O)(=O)CC3S2)c1 (configuration not stated),68*
CCOC(=O)N1CCC(N2C(=O)c3ccc(C(=O)O)cc3C2=O)CC1,102
CN1CCCc2cc(/C=C3\CCC(C4CCCC4)C3=O)ccc21 (configuration not stated),106
CS(=O)(=O)NC1CCN(Cc2ccccc2)CC1,100
CCOC(=O)NC1C=CS(=O)(=O)C1 (configuration not stated),100
C=CCSc1nnc(Cc2c(C)[nH]c3ccccc23)o1,109
O=C(/C=C/C(=O)c1ccc2ccccc2c1)c1ccccc1,98
Cc1ccc(/C=C2\CC/C(=C\c3ccc(C)o3)C2=O)o1,87
O=C(CSc1nc2c(c(=O)n1CCc1ccccc1)SCC2)Nc1nccs1,95
